Measured values: the supplement of paper PMC10681739
± gives the standard deviation of the averaged measurements. The full ranking holds about 4,100 sequences; the median of “arbitrary fluorescence units” is about 780, and the highest 2% start at about 22,000. Shown is part of a subset that was picked to be rich in the highest values.

biological target: T1, ETS1 (UniProt P14921); test: ETS1 binding intensity (PBM fluorescence), ETS1 alone (arbitrary fluorescence units); higher = stronger binding; settings: ETS1 concentration 1 nM; RUNX1 concentration 0 nM
T1 sequence: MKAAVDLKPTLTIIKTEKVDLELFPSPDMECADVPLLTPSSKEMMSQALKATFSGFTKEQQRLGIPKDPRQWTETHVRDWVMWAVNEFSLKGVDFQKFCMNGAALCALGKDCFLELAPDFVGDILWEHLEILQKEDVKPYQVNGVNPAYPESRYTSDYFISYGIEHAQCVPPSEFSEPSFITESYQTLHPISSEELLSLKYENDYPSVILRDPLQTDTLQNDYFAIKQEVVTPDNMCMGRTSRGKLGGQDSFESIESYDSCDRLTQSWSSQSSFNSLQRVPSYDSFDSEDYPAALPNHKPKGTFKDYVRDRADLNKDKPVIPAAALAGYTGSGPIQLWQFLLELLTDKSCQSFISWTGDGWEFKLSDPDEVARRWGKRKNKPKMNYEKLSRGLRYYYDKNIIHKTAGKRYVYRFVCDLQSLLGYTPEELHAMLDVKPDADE
Procedure: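 gcPBM on 36-bp genomic-derived probes (partner site mutated) containing one ETS1 site and no RUNX1 site. Recombinant human ETS1 (1 nM) was incubated alone or with RUNX1 (25 nM) and detected by anti-ETS1 antibody fluorescence. Values are medians over 4 replicate spots (not normalised). The probes sit in constant array flanks that are not printed.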

Sequence | ETS1 binding intensity
TGGATAGTGGGACACCTCAACAGGATGTTAGTGAGG | 858
CGGAGAGCTCGCGGCAATTCCGTTTCCCCGCCCTTT | 404
AGCACCCCATTCTACACCTCCAGCTCATCCTGCGTC | 389
CCTTTGGGGTAGCAGTGGCCCCGCGCGGAGGAAGTT | 303
TTTCTGATTGTAGTTTCAAATTATTTCCTGTGTTGG | 1770
GCACGTGTTTCCTGGGGCTGCACCCCAGCACCACAC | 2380
CGCCTCATTTCCTGTGCAACTGCTGTAAAAATAGGA | 22400
GATGGGCTGGGGATGTGGCCTGTTTGCCGCTGGCGA | 361
GGAGCGCGCTGGGGACGTTTAAAGGAAATTTACAAT | 363
GGGGCGATTACAGAACGGGTAACTCAGGATGATTCA | 541
GCGCCCCGCTTCCGGGGCCGCCCTAAACGGCGGCCG | 10100
CCCAATTTCCTTTGCTCTGCTGTCTGCCAACCCCAA | 3560
CACGGAGCCACTTCCGGCGGCTGTGAGCGCAAAACC | 35500
TATATGCACAGGAAGTCCCTTACAACCTACTCTGTT | 3590
AGCACTTCCGTTTGGGCAGGGCTGAGGGCCGGAGGG | 16800
GCGCGGACTCCGGGAAGCTGAGCGGCAAAGACCGTG | 359
GCCACCTTACGACAGCTGTACAGAGCTTCCTTTAGC | 390
AAAGCATTTCCTGCCTTGACTTAACTACAAGACAGG | 25700
CACTCCCCTCCCGAGGTCACACTTCCGGCGGCCACC | 7960
AATGAGCCCCAGAACCCTTTTCCTTCCGGCCTGTGC | 1520
AATGAGCCCCAGAACCCTTTTCCTTCCGGCCTGCAC | 1300

Sequence | ETS1 binding intensity
GCCTGCGCTCTTTCCGGTAGCCAGAGCCTCGTCTAA | 8280
GGACGCTTCCGGTGGAAGGGAGCTGTTACGGGGCTT | 32900
GAGAACTTCCGGTGCGCTCCCCGGGACTGCAGTCCC | 46000
AAACTACTTCCCCATATCATCTGTAGCTTGCACAAC | 1180
GTGGGGCGGGCTTCCGGCGCTCCCACCGTGAGCCGA | 8140
GCCCACGCCGCTGGGAGGTGAGACTGAAGGAAGCAC | 402
CAAGAGCCGGAAGTCCCTTGTGCCGTAGTCCTTCCC | 9220
TATTTCCTGTGCACAGAAGCAGCTGGGCCGAAGAGT | 34400
GTAGCAACAGCAGGCTCACACACCGGAAGTGCTCGC | 9380
CTCTTCCGGCCGCGAGGAGCGCGACAGCGGCCCCTG | 14400
GCCGCTGGGTAGGCGGAAGTAGCCGCTGGCATGGCA | 2800
CTGCCCATCGCTGTTAACTTTTCCGCCTCCTTAAAG | 492
CGGGCACGTCCTACGGCAGCAACGTCCGCCGCGCCG | 540
TTGGCCTGGGCTCTGGGCCACTTCCTGTGCTCTCCA | 5490
CTTCTACTTCCTGCCCCGCCCCCAGCTGTGCTCACA | 17900
CGGAGCCCAACGACCGGCACTTCCGGGGGGCGGGTG | 5010
ACCAACCGGAAGTGATCGTGTCGTGGCCGAAGGAGG | 32300
GGTCTCTGCTTCCGGTCCTTGGGGTAGCACCTCTGT | 32000
TGGGGCTCTTCCTGCTTATGTGAGCACAGCACCTTG | 4750
GAAGAGACTCCCGCCACCTTGGCCGTTTCCCCTGAT | 318
GGGTCCTTCCGGGTTTTGTGTCGAATCTACGGCGGC | 7400

Sequence | ETS1 binding intensity
GGCCGACGGGAAGTGTAGTCCGGCCTGCAGTCCGGG | 1970
GGCTGCGACTTCCGGACTGCTCCTGGCCGCTGGGGG | 22900 ± 1200
CCTGCCTTCCGTCTTCCAGGCAGAACGACAGAGAGG | 1710
GTGGCTGTCGTTGAACTGACTCTCGGGTTTCCGCTC | 606
CTGCCAGAGCACACAGTTTGCACTTCCGGGGCGGGC | 2710
TGAGCCCTACTTCCGGTGGTGCTGTGCTCTGCCCCT | 29700
CACCTGACTACAAGGCACACGAACATCCTTATCACA | 655
TATCAGCTTCCGACGTGCCCCTCGGTATCTGGACTA | 1600
CCAGGAGGGATGGGGAAGTTCACCAGACACTCCATG | 444
CAGGGATTCCGGCTGAGTGCGGCCCCCTCAGCCTCC | 606
CCGCGAACAGCAGAATTCCCGCCTTCCGCAGCCCGG | 480 ± 6.2
CTGCACTTCCGGTCAGGCGGTCGGGCTGAGGGGCCC | 36600
GCGCACTTCCGGGCTGGTGAACGCGTTGACGTCACC | 35400
ACCTTCGCCGCTGTCCCCAGCCTCTTCCTGTCCCGG | 1130
CTTTTTGATTTCCTCAAGCATCCCAGAAATACACAG | 2020
TGTGTAATCCCCACGACAACCTAGGAAGTGGGAAAA | 410
CCCCTCACTTCCCTCAACCCTTCCCATAAACTGGGA | 1620
CTCGTGTTTTGTAGCTGTGTTCTGTCCGGTCAGTTG | 502 ± 32
GAGCCTGTTGCTTCCGGTTCAGAGCCCACGTGCTGG | 22200
AAGCTTCCTGGCCCTTTAAAAATGGAGGTTCCGCAC | 4840
